PLK1 PBD block – inhibitors of human PLK1 polo-box domain binding | Plk1 PBD binding of FITC phosphopeptide, fluorescence polarization | Potency, µM, for the others: max response, negative = inhibition, actives largely listed as inhibitors | 360,000 tested, 2.8% active | AID 720504; note: potency is the fitted concentration of half-maximal effect; series mostly up to about 57 µM; % is set by controls: 0 for no effect and ±100 for the full control effect; nearly all actives have a fitted effect of over 65% in size
JMJD2A Tudor inh – JMJD2A Tudor domain (human) inhibition; AlphaScreen JMJD2A-Tudor / H3K4me3 peptide binding; Potency, µM (top dose mostly 114 µM), without a hit: top-dose activity change, negative = inhibition, usual class: inhibitors; 390,000 tested, 4.4% active; note: potency is the fitted concentration of half-maximal effect; % is set by controls: 0 for no effect and ±100 for the full control effect; nearly all actives have a fitted effect of over 50% in size
HP1b chromo inh – inhibitors of HP1-beta chromodomain binding to methylated histone tails; AlphaScreen HP1-beta / biotin-H3K9me3 peptide binding; P83916; AID 540317; 390,000 tested, 0.56% active; Potency, µM (doses to about 114 µM), for inactives: at the top dose activity change, negative = inhibition, hits mostly inhibitors; note: potency is the fitted concentration of half-maximal effect; nearly all actives have a fitted effect of over 70% in size
Target sequence (P83916 whole entry, looked up): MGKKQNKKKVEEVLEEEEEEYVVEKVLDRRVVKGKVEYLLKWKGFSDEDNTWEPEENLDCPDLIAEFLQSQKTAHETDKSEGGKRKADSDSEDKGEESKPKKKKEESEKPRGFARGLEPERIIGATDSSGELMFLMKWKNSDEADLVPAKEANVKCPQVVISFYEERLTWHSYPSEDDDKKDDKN
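AlphaScreen: HP1-beta (50 nM) preformed 30 min with biotin-H3(1-18)K9me3 peptide (50 nM) in PBS pH 7.4, 0.01% Tween-20. Compound added for 30 min at RT, then streptavidin donor/nickel chelate acceptor beads (10 ug/mL) for 30 min.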
G9a inh – G9a (human) methyltransferase inhibition | Potency, µM (series often up to 102 µM), for the others: at the top dose activity, negative = inhibition, actives largely listed as inhibitors | G9a H3K9 monomethylation, AlphaScreen, 2 h | Q96KQ7 | 350,000 tested, 8.8% active; note: potency is the fitted concentration of half-maximal effect; % is set by controls: 0 for no effect and ±100 for the full control effect; nearly all actives have a fitted effect of over 75% in size
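Quantitative HTS format: methyltransferase activity on a biotin-tagged H3K9 peptide is measured by AlphaScreen, using a rabbit anti-monomethyl-H3K9 antibody with streptavidin donor and anti-IgG acceptor beads. Final levels are 20 nM enzyme, 500 nM peptide, 20 uM SAM; 2 h RT.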
PI5P4Ka inh – blocks human PI5P4K alpha kinase activity. PI5P4Kalpha enzyme, ADP-Glo luminescence, 60 min; hits give low values. max response, %. 330,000 tested, 1.2% active. P48426. AID 652105; active = max response of -50% or lower; inconclusive = between -30% and -50%; inactive = -30% or higher; note: value at the top dose of about 77 µM; % is set by controls: 0 for no effect and ±100 for the full control effect
Target sequence (P48426 whole entry, looked up): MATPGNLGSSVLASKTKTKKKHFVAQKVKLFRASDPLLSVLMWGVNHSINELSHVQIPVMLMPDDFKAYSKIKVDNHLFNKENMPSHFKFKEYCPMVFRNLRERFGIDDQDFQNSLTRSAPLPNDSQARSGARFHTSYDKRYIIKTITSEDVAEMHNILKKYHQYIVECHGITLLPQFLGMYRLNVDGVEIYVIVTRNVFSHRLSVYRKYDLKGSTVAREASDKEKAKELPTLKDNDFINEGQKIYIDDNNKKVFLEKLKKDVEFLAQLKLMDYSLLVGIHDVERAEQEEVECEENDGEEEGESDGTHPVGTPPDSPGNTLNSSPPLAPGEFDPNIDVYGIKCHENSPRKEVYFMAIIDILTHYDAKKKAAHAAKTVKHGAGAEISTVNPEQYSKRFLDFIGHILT
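Human PI5P4Kalpha with substrate in 0.038 M HEPES pH 7.4, 0.28 mM EGTA, 0.1% CHAPS, 5% DMSO; reaction started with 5 microM ATP (final), 60 min at room temperature. ADP formed read by ADP-Glo luminescence.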
BAZ2B inh – blocks human BAZ2B; Q9UIF8; AlphaScreen BAZ2B-H3K14Ac peptide displacement; Potency, µM (top dose mostly 114 µM), for inactives: at the top dose activity change, negative = inhibition, hits mostly inhibitors; 360,000 tested, 4.4% active; AID 504333; note: potency is the fitted concentration of half-maximal effect; % is set by controls: 0 for no effect and ±100 for the full control effect; nearly all actives have a fitted effect of over 60% in size
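AlphaScreen displacement: compounds (up to 110uM) incubated 30 min at room temperature with a preformed 50 nM BAZ2B/50 nM biotinylated H3K14Ac peptide complex in PBS pH 7.4 with Tween-20. Donor and acceptor beads at 10 ug/mL final added, 20 min light-protected before reading.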
* = called active by the depositor; ? = inconclusive; / = no result shown; [ ] = another dose, or the depositor's remark. Sampled rows, rich in hits. Any-hit rate of the full collection: about 12%. Unless noted, calls come from the whole dose curve; as a rule, active = well fitted curve in the direction sought with a large enough effect; inconclusive = small, poorly fitted or top-dose-only effect, or another doubt; inactive = no such curve, though single readings can be large; an effect the other way counts as inactive or inconclusive.

SMILES	PLK1 PBD block	JMJD2A Tudor inh	HP1b chromo inh	G9a inh	PI5P4Ka inh	BAZ2B inh
CCOc1ccccc1/C=N/NC(=O)c1c(C)nc2ccc(Br)cn12	3%	-7%	42%	20%	-5	1%
CC(C)c1nnc(NC(=O)c2cccc(NC(=O)C(F)(F)F)c2)s1	21µM*	-12%	-7%	13µM*	2	-12%
COc1cccc(C(=O)N(Cc2sccc2C)C2CCS(=O)(=O)C2)c1 (centres undefined)	/	-15%	12%	9%[59 µM]	/	-2%
CCOC(=O)C(C)On1c(-c2ccccc2)nc2ccc([N+](=O)[O-])cc21 (centres undefined)	-14%	?	-3%	-5%[12.7 µM]	-1	?
Cc1cccc(-c2n[nH]c(=S)n2-c2ccccc2)c1[N+](=O)[O-]	-5%	35µM*	23%	2.2µM*	-7	5%
CSC1=C(C#N)C(=O)NC(c2ccc(Cl)cc2)S1 (centres undefined)	7.5µM*	-20%	-4%	32µM*	-15	?
O=C(Nc1ccncc1)c1ccc(Cl)c(S(=O)(=O)N2CCCCC2)c1	-8%	-10%	63%	-10%[0.501 µM]	-7	-18%
CCCCNC(=O)CCCn1c(=O)c2ccccc2n(Cc2ccccc2C)c1=O	/	2%	38%	8%[59 µM]	/	4%
CC(=O)C(C(C)=O)c1c(Cl)c(O)c(O)c2c(C(=O)c3ccccc3)coc12	-21%	63µM*	?	?	-26	45µM*
CCCn1c(N)c(N(CCOC)C(=O)c2ccc([N+](=O)[O-])cc2Cl)c(=O)[nH]c1=O	-4%	-9%	4%	50µM*	1	8%
CSCCC(C(=O)O)N1C(=O)c2ccc(C(=O)O)cc2C1=O (centres undefined)	-7%	79µM*	21%	25µM*	4	-10%
CCCCn1c(N)c(N(CCOC)C(=O)COC(=O)c2ccccc2OCC)c(=O)[nH]c1=O	-5%	-9%	19%	51%	2	-12%
COc1cccc(-c2cnc(NCc3cc(Cl)ccc3O)n2C)c1	-5%	4.5µM*	?	8.9µM*	/	40µM*
O=C(COc1ncnc2ccccc12)NCc1ccc2c(c1)OCO2	-2%	-5%	6%	5%[12.7 µM]	6	-3%
O=C(NC1CC1)c1cccc(NC(=O)C2CCN(S(=O)(=O)c3ccccc3C(F)(F)F)CC2)c1	5%	/	/	/	3	/
O=C(NCCc1c[nH]c2ccccc12)c1ccccc1	-8%	-20%	20%	-4%	-11	-19%
COc1ccc(-c2[nH]ncc2CN(CC2CCC(=O)N2)C(C)C)cc1F (centres undefined)	27µM*	?	-14%[57 µM]	?	-9	-10%
COc1ccc(C)cc1NC(=O)c1ccc2c(=O)n3c(nc2c1)CCCCC3	24µM*	-36%	4%	16%	2	-21%
COc1cc2nc(Nc3ccc(C)c(C)c3)nc(N)c2cc1OC	1%	?	7%	-8%	?	?
CC(=O)CCc1oc2ccc(NC(C)=O)cc2c1-c1ccc(C)o1	-4%	?	11%	13µM*	4	?
Cc1c(CNC2CCC(C)CC2)c(C(=O)O)c(C)n1Cc1ccc(Cl)cc1 (centres undefined)	/	-20%	9%	3%[59 µM]	/	?
CCN1CCN(c2ccc(S(=O)(=O)N3CCCCC3)cc2NC(=O)C(C)Oc2ccc(F)cc2)CC1 (centres undefined)	3%	?	-14%	?	0	?
CCc1nn(CC(=O)NCc2ccc(C)cc2)c(=O)c2cc3occc3n12	/	-25%	2%	8%[59 µM]	/	-4%
CCOc1ccc2nc(NC3=NC(c4ccc(OC)cc4)CC(=O)N3)nc(C)c2c1 (centres undefined)	-3%	79µM*	?	10µM*	/	-1%[57.1 µM]
Cc1c(O)ccc2c(CC(=O)N[C@@H](Cc3c[nH]c4ccccc34)C(=O)O)cc(=O)oc12	0%	-10%	30%	-10%	-7	0%
SMILES	PLK1 PBD block	JMJD2A Tudor inh	HP1b chromo inh	G9a inh	PI5P4Ka inh	BAZ2B inh
CCOc1ccc(NC(=O)c2c(NCc3ccc(C)o3)sc3c2CCC(C)C3)cc1 (centres undefined)	/	?	-20%	?	/	-33%
COCCC(=O)Nc1c(-c2ccccc2)c2cc(Br)ccc2[nH]c1=O	-7%	-6%	22%	-4%[0.501 µM]	-2	0%
O=S1(=O)N=C(Oc2ccccc2-c2ccccc2)c2ccccc21	/	-17%	/	/	/	/
COc1ccc2c(c1)c1c(c(=O)n(-c3cccc(C)c3)c(=O)n1CC(=O)NCC1CCCO1)n2C (centres undefined)	/	-7%	17%	-4%[59 µM]	/	-13%
CCC(=O)N=c1ccn(C2=Nc3ccccc3NC2=C(C#N)C#N)cc1	-7%	-25%	-6%	-6%	-2	-24%
Cc1ccc(C)c(N=Nc2ccc(O)c3ncccc23)c1	-19%	8.9µM*	?	11µM*	-9	20µM*
C=CCN=c1scc(-c2ccccc2)n1/N=C/c1ccccn1	-9%	45µM*	28µM*	?	1	28µM*
CC1CC2(CCCCC2)N2C(=O)C(=O)c3cccc1c32 (centres undefined)	-29%	?	?	71µM*	/	?
CN(C)c1cccc(C(=O)OCC(=O)NC(=O)NCc2ccccc2)c1	-5%	-15%	8%[57 µM]	/	-3	/
N#C/C(=C/c1cccn1-c1cccc(C(=O)O)c1)c1ccc(Cl)cc1	30µM*	8.9µM*	?	?	-20	45µM*
CC[C@@H]1CC=C[C@H]2[C@H]1C(=O)N(Cc1ccccc1)[C@H]2c1ccc2ccccc2c1	/	/	/	37%[59 µM]	/	-13%
Cc1cc(C)c2sc(N(CCN(C)C)C(=O)c3ccc4ccccc4c3)nc2c1	-10%	22µM*	-26%[57 µM]	35µM*	-1	?
CCOC(=O)CNC(=O)c1ccc(SCC)cc1	?	-7%	36%	-6%	1	4%
CCOc1ccc(-c2c(C)nn3c(C)c(C(=O)NCc4ccc(Cl)cc4)cnc23)cc1OCC	/	-6%	-15%	9%[59 µM]	/	-15%
O=C(Cn1sc2ccccc2c1=O)Nc1ccc(Cl)cc1	5.3µM*	/	/	/	-82*	/
O=C(Nc1ccccc1N1CCCC1)c1ccc(Br)o1	-3%	?	5%	4.5µM*	/	?
CCc1ccc(NC(=O)CSc2ccc(-c3sc(-c4ccccc4)nc3C)nn2)cc1	/	?	33%	0%[59 µM]	/	-1%
CCOC(=O)N1CCC(N2C(=O)c3ccccc3C2Nc2ccc(S(=O)(=O)N3CCOCC3)cc2)CC1 (centres undefined)	-1%	-7%	40%	45µM*	-1	1%
O=C(/C=C\c1ccco1)c1ccc(NC(=O)c2ccco2)cc1	-26%	50µM*	?	22µM*	-56*	45µM*
Cc1cccc(Nc2nc(-c3ccc(O)c(O)c3)cs2)n1	-2%	?	?	40µM*	-6	50µM*
Cc1cc(C)c(NC(=O)c2sc3nc4c(cc3c2N)C(=O)CC(C)(C)C4)c(C)c1	1%	-34%	16%	45µM*	2	?

Assay outcomes as filed in PubChem BioAssay.
